A selection: hits, their analogues and other compounds. The true share with any hit is near 0.68%.
Mtb hypoxia inh: reduces hypoxia-regulated biosensor signal in M. tuberculosis; hit rate 0.1% among 300,000; fluorescence inhibition, % (test concentration not listed); M. tuberculosis hypoxia-regulated fluorescent reporter, fluorescence; in the data active = fluorescence inhibition mostly above about 23%, no sharp cut-off; inactive = mostly below about 17%
Sa RN4220 lethal: kills Staphylococcus aureus RN4220; S. aureus RN4220 growth, OD600, 16 h; inhibition, % (no concentration beside the values); hit rate 0.33% among 330,000; AID 1259311; in the data active = inhibition above about 85%;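 also: plate controls were untreated cells for no effect and reference antibiotic for full effect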
Mtb betalactam: beta-lactam sensitization of Mtb H37Rv | M. tuberculosis H37Rv growth with meropenem, percent inhibition | inhibition, % at 25 µM | hit rate 0.27% among 330,000 | AID 434955; call rule not given here;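 also: growth measured after seven days incubation then overnight dye step; 0% = bacteria only wells and 100% = bacteria with antibiotic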
Rv3671c protease: Rv3671c (M. tuberculosis) protease inhibition; inhibition, % at 5.96 µM; hit rate 0.048% among 320,000; AID 2606; in the data active = inhibition above about 38%;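 also: extracellular domain of Rv3671c used as enzyme; 0% = enzyme with DMSO and 100% = no enzyme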
Sa ugtP lethal: kills S. aureus RN4220 lacking UgtP. S. aureus RN4220 ugtP deletion, OD600 growth, 16 h. growth inhibition, % (test concentration not listed). hit rate 0.54% among 330,000. AID 1259309; in the data active = growth inhibition above about 68%;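 also: plate controls were untreated wells for no effect and antibiotic for full effect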
Mtb UGM inh: inhibitors of M. tuberculosis UDP-galactopyranose mutase. P9WIQ1. purified UGM, fluorescence polarization probe displacement. inhibition, % at 10 µM. hit rate 0.06% among 320,000. AID 504406; in the data active = inhibition above about 10%, passing the limit was not always enough
Target sequence (P9WIQ1 whole entry, looked up): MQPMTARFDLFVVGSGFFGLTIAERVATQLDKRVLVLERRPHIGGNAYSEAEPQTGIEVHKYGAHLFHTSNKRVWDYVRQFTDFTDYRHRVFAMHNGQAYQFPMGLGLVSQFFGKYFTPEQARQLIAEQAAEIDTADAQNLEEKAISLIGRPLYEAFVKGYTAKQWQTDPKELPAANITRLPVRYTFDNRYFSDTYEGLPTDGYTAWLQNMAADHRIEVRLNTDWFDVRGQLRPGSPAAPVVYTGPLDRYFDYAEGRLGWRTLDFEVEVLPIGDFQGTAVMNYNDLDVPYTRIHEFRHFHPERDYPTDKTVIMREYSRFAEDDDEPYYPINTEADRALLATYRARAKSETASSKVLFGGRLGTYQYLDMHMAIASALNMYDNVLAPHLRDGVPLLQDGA
Starred values were filed as active, the others as inactive; ? = inconclusive; . = no result given.

SMILES	Mtb hypoxia inh	Sa RN4220 lethal	Mtb betalactam	Rv3671c protease	Sa ugtP lethal	Mtb UGM inh
CCN(CC)S(=O)(=O)c1ccc(C(=O)Nc2nnc(-c3ccco3)o2)cc1	-12	20	93	-17	-6	0
Cc1ccc2nc(-c3ccc(NC(=S)NC4CC(C)(C)NC(C)(C)C4)cc3)sc2c1	9	100*	93	-5	95*	0
CC(C)(C)C(=O)NC(=S)NNC(=O)c1sc2ccccc2c1Cl	-11	94*	98	0	97*	-2
CC1(C(=O)N2CC3(CC(c4cccc(NC(=O)CC(c5ccccc5)c5ccccc5)c4)=NO3)CC2C(N)=O)CC1 (stereo not given)	4	1	.	.	0	.
CCCCCCCCCCn1ccc(=N)cc1	14	100*	-1	-9	101*	-1
NC(=O)COC(=O)C1c2ccccc2Oc2ccccc21	9	1	8	-2	12	3
COc1ccc(NC(=O)CON=CC(=O)Nc2ccc(C)cc2)c(OC)c1	26*	4	2	1	7	-1
C=CC[n+]1ccc(/C=C2\C=Cc3cc(C)ccc3N2CC)c2ccccc21	36*	92*	.	.	93*	.
O=C(Cc1ccc(Cl)cc1)Nc1ncc([N+](=O)[O-])s1	5	30	.	.	15	.
Cc1ccccc1NC(=O)CCC(=O)NN=Cc1cc([N+](=O)[O-])ccc1O	16	95*	.	.	85*	.
[O-]c1ccccc1-[n+]1c(-c2ccccc2)cc(-c2ccccc2)cc1-c1ccccc1	.	101*	100	-5	100*	0
O=C(/C=C/c1ccco1)NC(=S)Nc1ccccc1	6	2	5	1	93*	-1
CC(C)CC(CN(C)N=O)N(CC(Cc1ccccc1)N(CCc1ccccc1)N=O)N=O (stereo not given)	18	12	.	.	18	.
Clc1ccc(-c2cc3ccccc3nc2N2CCOCC2)cc1	11	2	3	4	93*	0
O=C(Nc1nnc(C2=COCCO2)o1)c1cccc(C(F)(F)F)c1	2	95*	96	-7	82	-2
NC(=O)C1=CC(C2CCCCC2)CC(OCCCCO)O1 (stereo not given)	3	4	.	.	-2	.
NC1=NCC(CC2CCCCC2)N1CCc1cc(C(F)(F)F)cc(C(F)(F)F)c1 (stereo not given)	8	101*	.	.	101*	.
Cc1c(CCOC(=O)C23CC4CC(CC(C)(C4)C2)C3)sc[n+]1Cc1ccccc1	5	69	87	-2	100*	-1
C[n+]1c2n(c3ccccc31)N=C(c1ccccc1)CS2	11	1	-6	8	-2	-2
O=C(CCC(=O)Nc1ccc(Cl)cc1Cl)NN=Cc1ccc([N+](=O)[O-])o1	.	96*	.	.	100*	.
CC[C@]12C(=O)N(C)CC(C3C(=O)N(Cc4ccccc4)C(=O)C31)N2C(=O)c1ccc(C(C)(C)C)cc1 (stereo not given in full)	-6	8	.	.	-1	.
O=C(Nc1ccccc1)C1=CC(C2CCCCC2)CC(OCCCCO)O1 (stereo not given)	7	0	.	.	-13	.
O=C(NC(=S)Nc1ccc(Cl)cc1)c1ccccc1	0	4	68	0	24	-2
COc1ccc(C2CC=C(C(=O)O)C(c3cccc(Cl)c3)N2S(=O)(=O)c2ccc(Cl)cc2)cc1 (stereo not given)	4	23	.	.	35	.
CCOC(=O)c1c2c(n(C)c1C)C(=O)C(=O)c1ccc(Br)cc1-2	-73	95*	?	-55	95*	2
SMILES	Mtb hypoxia inh	Sa RN4220 lethal	Mtb betalactam	Rv3671c protease	Sa ugtP lethal	Mtb UGM inh
O=C(Nc1nc(-c2cccs2)c(C(=O)C(F)(F)F)s1)c1ccccc1	3	88*	0	-18	89	-1
O=c1[nH][nH]c(C(F)(F)F)c1C=Nc1ccccc1	8	2	-6	6	4	1
NC(=O)C1CC2(CC(c3cccc(NC(=O)C4CCC(=O)N4)c3)=NO2)CN1C(=O)CC(c1ccccc1)c1ccccc1 (stereo not given)	-12	4	.	.	-2	.
CCCCCCCCC=CCCCCCCCC(=O)NCCc1ccc(O)c(O)c1	1	-1	.	.	12	.
CCN1/C(=C/c2cc[n+](CCCS(=O)(=O)[O-])c3ccccc23)Sc2ccccc21	18	5	-5	-14	10	-5
CN1CCN(c2c(F)cc3c(=O)c(C(=O)O)cn4c3c2OCN4C)CC1	.	99*	100	3	99*	0
CO[C@@]1(NC(=O)CSCC#N)C(=O)N2C(C(=O)O)=C(CSc3nnnn3C)CSC21 (stereo not given in full)	4	3	.	.	6	.
C[C@@]12C(=O)Nc3cc(F)ccc3C(=O)N1C1c3cc(Br)ccc3OCC1C2c1ccccc1 (stereo not given in full)	4	-19	.	.	-5	.

Screening data as filed in PubChem.
